Experimental data: PubChem BioAssay (NCI)
This is part of a sample that, as a whole, favours compounds with a hit. Of some 79,000 tested, about 15% had one in any assay. Calls of active or inactive are those of the source. No stated cut-off is given here; in the data, active means growth inhibition above about 70%; inactive means the rest.

How the values were obtained:
[1] = NCI Yeast Anticancer Drug Screen. Data for the rad50 strain (AID 155);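 further: 0% = growth of vehicle-only cultures of the same strain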; conditions: S. cerevisiae rad50 strain growth inhibition, hits give high values
Summary of the method: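 Cells are treated with compound, grown, and their growth is then scored against vehicle-only cultures of the same repair-deficient yeast strain.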

[2] = NCI Yeast Anticancer Drug Screen. Data for the mec2-1 strain (AID 157); conditions: S. cerevisiae mec2-1 strain, hits give high values
Summary of the method: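 Yeast mec2-1 mutant treated with compound. Readout: growth inhibition vs vehicle controls.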

[3] = NCI Yeast Anticancer Drug Screen. Data for the sgs1 mgt1 strain (AID 161);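 further: 0% = growth of cultures given vehicle only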; conditions: S. cerevisiae sgs1 mgt1 strain, hits give high values
Summary of the method: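 Read-out: growth inhibition vs vehicle controls. Cells: mutant yeast strain deficient in DNA damage repair.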

[4] = NCI Yeast Anticancer Drug Screen. Data for the cln2 rad14 strain (AID 165);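 further: 0% = growth equal to vehicle treated cultures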; conditions: S. cerevisiae cln2 rad14 strain, hits give high values
Summary of the method: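 cln2 rad14 yeast strain; compound exposure; growth inhibition read vs vehicle controls.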

[5] = NCI Yeast Anticancer Drug Screen. Data for the bub3 strain (AID 167); conditions: S. cerevisiae bub3 mutant strain, hits give high values
Summary of the method: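 Part of a panel of yeast mutants defective in DNA damage repair or cell cycle regulation. Each strain is grown with compound, and inhibition is calculated relative to solvent-treated cultures.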

[6] = NCI Yeast Anticancer Drug Screen. Data for the mlh1 rad18 strain (AID 175); conditions: S. cerevisiae mlh1 rad18 strain growth inhibition, hits give high values
Summary of the method: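 Yeast w/ defined DNA-repair lesions; compound exposure; growth vs vehicle controls → % inhibition.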

[7] = at 5.0 µM (retest, dose inferred, filed as 0.5)
[8] = at 50.0 µM (retest, dose inferred, filed as 5.0)

Measured: growth inhibition

O=C(O)C(CS)Nc1c2ccccc2nc2ccccc12 (stereo not given)
active: [1]; [8] 88% | [1]; at 50.0 µM 88.6% | [3]; [8] 76% | [5]; [8] 71% | [6]; [8] 81% | [6]; at 50.0 µM 91.2%
inactive: [1]; [7] 17% | [2]; [7] 10% | [2]; [8] 64% | [2]; at 50.0 µM 39.5% | [3]; [7] 11% | [3]; at 50.0 µM 65% | [4]; [7] 17% | [4]; [8] 47% | [4]; at 50.0 µM 68.5% | [5]; [7] -5% | [5]; at 50.0 µM 37.5% | [6]; [7] 16%

CCC1OC(OC)C=CC1=O (stereo not given)
active: [1]; at 50.0 µM 90% | [2]; at 50.0 µM 94% | [3]; at 50.0 µM 90.2% | [4]; at 50.0 µM 90.5% | [5]; at 50.0 µM 90.3% | [6]; at 50.0 µM 91.8%
inactive: [1]; [7] -1% | [1]; [8] -8% | [2]; [7] -10% | [2]; [8] -25% | [3]; [7] -14% | [3]; [8] -19% | [4]; [7] 18% | [4]; [8] 15% | [5]; [7] -6% | [5]; [8] -15% | [6]; [7] -16% | [6]; [8] -30%

Cc1c2ccccc2c(C)c2c1ccc1ccccc12
inactive: [4]; [7] 60%
active: [1]; [7] 73% | [1]; [8] 91% | [1]; at 50.0 µM 96.8% | [2]; [7] 93% | [2]; [8] 91% | [2]; at 50.0 µM 97.5% | [3]; [7] 93% | [3]; [8] 94% | [3]; at 50.0 µM 97.7% | [4]; [8] 91% | [4]; at 50.0 µM 83.4% | [5]; [7] 81% | [5]; [8] 93% | [5]; at 50.0 µM 94.3% | [6]; [7] 93% | [6]; [8] 91% | [6]; at 50.0 µM 98.1%

Cc1ccc(S(=O)(=O)Nc2ccc3c(c2)C(=O)c2ccccc2-3)cc1
active: [1]; [8] 90% | [1]; at 50.0 µM 91.7% | [2]; [8] 93% | [2]; at 50.0 µM 91.4% | [3]; [8] 95% | [3]; at 50.0 µM 91.3% | [4]; [8] 89% | [5]; [8] 94% | [5]; at 50.0 µM 93.7% | [6]; [8] 94% | [6]; at 50.0 µM 84.9%
inactive: [1]; [7] 14% | [2]; [7] 6% | [3]; [7] 7% | [4]; [7] -5% | [4]; at 50.0 µM 58.5% | [5]; [7] 6% | [6]; [7] 17%

O=C(O)C(O)C(O)C(O)C(O)c1nc2ccccc2s1 (stereo not given)
active: [1]; [8] 98% | [1]; at 50.0 µM 98.6% | [2]; [8] 99% | [2]; at 50.0 µM 98.7% | [3]; [8] 96% | [3]; at 50.0 µM 90.5% | [4]; [8] 95% | [4]; at 50.0 µM 73.7% | [5]; [8] 99% | [5]; at 50.0 µM 99% | [6]; [8] 97% | [6]; at 50.0 µM 99%
inactive: [1]; [7] 13% | [2]; [7] 13% | [3]; [7] 12% | [4]; [7] 1% | [5]; [7] 8% | [6]; [7] 9%

CCCCN(CCCC)CCC(O)(c1ccc(OC)c2ccccc12)C(O)(CCN(CCCC)CCCC)c1ccc(OC)c2ccccc12 (stereo not given)
active: [1]; [8] 99% | [1]; at 50.0 µM 99.2% | [2]; [8] 100% | [2]; at 50.0 µM 99.7% | [3]; [8] 99% | [3]; at 50.0 µM 99.6% | [4]; [8] 99% | [4]; at 50.0 µM 98.9% | [5]; [8] 99% | [5]; at 50.0 µM 99.2% | [6]; [8] 99% | [6]; at 50.0 µM 97.5%
inactive: [1]; [7] 43% | [2]; [7] -2% | [3]; [7] 60% | [4]; [7] 35% | [5]; [7] 39% | [6]; [7] 52%

N#Cc1c(Cl)nc2ccccc2c1N=[N+]=[N-]
inactive: [1]; [7] -1% | [1]; [8] 12% | [1]; at 50.0 µM 50.6% | [2]; [7] -19% | [2]; [8] -9% | [2]; at 50.0 µM 63.3% | [3]; [7] -14% | [3]; [8] 18% | [3]; at 50.0 µM 56.2% | [4]; [7] 6% | [4]; [8] 8% | [4]; at 50.0 µM 50.5% | [5]; [7] -8% | [5]; [8] -15% | [5]; at 50.0 µM 14.8% | [6]; [7] -18% | [6]; [8] 8% | [6]; at 50.0 µM 58.2%

O=C(N/C(=C\c1ccccc1Cl)c1nc2ccccc2s1)c1ccccc1
active: [1]; [8] 99% | [1]; at 50.0 µM 99% | [2]; [8] 99% | [2]; at 50.0 µM 99.2% | [3]; [8] 99% | [3]; at 50.0 µM 99.2% | [4]; [8] 99% | [4]; at 50.0 µM 99% | [5]; [8] 99% | [5]; at 50.0 µM 98.8% | [6]; [8] 99% | [6]; at 50.0 µM 99.1%
inactive: [1]; [7] 20% | [2]; [7] 13% | [3]; [7] 54% | [4]; [7] 11% | [5]; [7] 30% | [6]; [7] 20%

c1ccc(CN2CCc3[nH]c4ccccc4c3C2)cc1
inactive: [1]; [7] -1% | [1]; [8] -3% | [1]; at 50.0 µM -1.9% | [2]; [7] -1% | [2]; [8] -2% | [2]; at 50.0 µM 17.1% | [3]; [7] -4% | [3]; [8] -1% | [3]; at 50.0 µM 7.8% | [4]; [7] -1% | [4]; [8] -7% | [4]; at 50.0 µM 33.5% | [5]; [7] 1% | [5]; [8] 6% | [5]; at 50.0 µM -2.45% | [6]; [7] -3% | [6]; [8] -1% | [6]; at 50.0 µM 18%

CCCCCCCCCCCCCC(=O)N1CCOCC1
inactive: [1]; [7] 0% | [2]; [7] -3% | [3]; [7] -3% | [4]; [7] -1% | [5]; [7] 4% | [6]; [7] 7%
active: [1]; [8] 99% | [1]; at 50.0 µM 97.8% | [2]; [8] 100% | [2]; at 50.0 µM 99.7% | [3]; [8] 99% | [3]; at 50.0 µM 98% | [4]; [8] 99% | [4]; at 50.0 µM 96.5% | [5]; [8] 99% | [5]; at 50.0 µM 99.6% | [6]; [8] 99% | [6]; at 50.0 µM 99.3%
